Shown are actives, neighbours in structure and some others; about 7.9% of the full set was active somewhere.
MARV entry inh: blocks Marburg virus binding to or entry into cells. Marburg virus pseudotyped entry inhibition, cell reporter. Potency, µM (top dose mostly 37.8 µM), for the others: top-dose activity change, negative = inhibition, usual class: inhibitors. 300,000 tested, 1.8% active; calls by dose curve; tested in HEK293 cells; further: potency means the concentration at half of the fitted maximal effect
HCV inhibitor: HCV inhibition; Potency, µM (titrated, usually from 41.8 µM), without a hit: top-dose activity change, negative = inhibition, hits mostly inhibitors; 340,000 tested, 3.4% active; Huh7.5.1 HCVcc-Cre infection, luciferase reporter, 44 h; active means well fitted inhibition curve with a large enough effect; inconclusive means small, poorly fitted or top-dose-only effect, or another doubt; inactive means no such curve, though single readings can be large or run the other way; further: potency means the concentration at half of the fitted maximal effect
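Cells seeded at 1,000/well and cultured 4 h, then compounds added followed by HCVcc-Cre virus (~0.5 moi). After 44 h further culture, luciferase substrate was added, plates held 15 min at room temperature, and luminescence read for 15 sec.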
HCMV inh: blocks human cytomegalovirus replication | activity change, negative = inhibition, % at 57.5 µM | 410,000 tested, 4.5% active | AID 1259415 | HFF cells, HCMV-luciferase reporter, 72 h; stronger effect = lower value; in the data active means activity change below about -60%; inconclusive means no clear call, values can overlap the other calls; inactive means above about -39%
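Two-dose cell screen: HFF monolayers treated with compounds and infected with luciferase-expressing HCMV at 1 PFU/cell, 72 h at 37C, then lysed for luciferase measurement.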
FMDV antiviral: foot and mouth disease virus antiviral activity; FMDV antiviral cell-based qHTS; Potency, µM (top dose mostly 57.9 µM), for the others: at the highest dose activity change, negative = inhibition, hits mostly inhibitors; 410,000 tested, 1.2% active; AID 1159524; calls by dose curve; tested in HEK293T cells; further: read-out not given here; potency means the concentration at half of the fitted maximal effect; nearly all actives have a fitted effect of over 45% in size
Lassa entry inh: blocks Lassa virus binding to or entry into cells; Lassa virus pseudotype entry inhibition, cell reporter; Potency, µM (doses to about 37.9 µM), without a hit: at the top dose activity change, negative = inhibition, usual class: inhibitors; 300,000 tested, 1.2% active; AID 540256; calls by dose curve; tested in HEK293 cells; further: potency means the concentration at half of the fitted maximal effect; nearly all actives have a fitted effect of over 50% in size
Active calls of the source: *; u = inconclusive; x = no result given; [ ] = another dose, or the depositor's remark. On the % scale 0 is the no-effect control and ±100 the full control effect.

SMILES	MARV entry inh	HCV inhibitor	HCMV inh	FMDV antiviral	Lassa entry inh
Cc1nn(CCCC(=O)Nc2cccc(F)c2)c(=O)c2c1sc1ccccc12	u	x	-20	-17%	-10%[46.1 µM]
CC1(C(=O)Nc2ccc(Cl)c(C(F)(F)F)c2)Cc2c(-c3ccc(C(N)=O)cc3)ccnc2O1 (stereo not given)	x	x	-62*	u	x
O=C(NCc1ccccc1)N[C@H]1CC[C@@]23CCCN2C(=O)CCC[C@H]3C1Cc1ccccc1 (stereo not given in full)	x	x	1	x	x
CS(=O)(=O)N1CCN(c2ccc(NC(=S)NC(=O)c3ccccc3[N+](=O)[O-])cc2)CC1	-30%[46.1 µM]	13µM*	-30	u	u
COc1cc(/C=N/Nc2nc(Nc3ccccc3)nc(N3CCOCC3)n2)ccc1OC(=O)c1ccco1	2.1µM*	u	35	-5%	u
O=C(Nc1nc2n(n1)C(c1ccc(F)cc1)C=C(c1ccc(Cl)cc1)N2)c1ccc([N+](=O)[O-])cc1 (stereo not given)	2.8µM*	x	u	-13%	u
CC(=O)c1cccc(NC(=O)C2Cc3c(-c4ccco4)ccnc3O2)c1 (stereo not given)	x	x	-62*	-10%	x
CN(C)c1cc[n+](CC(=O)Nc2ccc([N+](=O)[O-])cc2Cl)cc1	-15%	14%	-32	-16%	-2%
COc1cc(Cl)cc2c1Sc1ccccc1/C2=C/CCN(C)C	u	4.5µM*	x	-15%	u
CCn1c(SCc2nc3scc(-c4ccccc4)c3c(=O)[nH]2)nnc1-c1ccc(Cl)cc1	u	-2%	-7	u	6%
Cc1cccc(C)c1NC(=O)C(Nc1ccccc1)c1ccccc1F (stereo not given)	x	x	8	x	x
C[C@@H]1C[C@@H]2OC(=O)[C@]3(C)[C@H]2[C@@H](OC3(C)O)[C@]2(C)C(=O)C=C[C@H]12 (stereo not given in full)	x	-4%	23	-28%	x
COc1ccc(/C=C/C(=O)NCCCN2CCCC2)cc1	x	-8%	-103*	-10%	x
CCn1ccc2cc(S(=O)(=O)N3CCCN(C(=O)Nc4ccccc4C(F)(F)F)CC3)ccc21	x	x	15	-18%	-32%[46.1 µM]
Cc1ccc(N=C2NC(=O)/C(=C/c3cn(C)c4ccccc34)S2)cc1C	u	13µM*	u	0%	0.1µM*
CCOc1ccc(N(C(C)C(=O)N2CCCC2)S(C)(=O)=O)cc1 (stereo not given)	u	-8%	3	-5%	u
CC1CN(c2ccc([N+](=O)[O-])c(NCCOc3ccccc3)c2)CCN1 (stereo not given)	u	10µM*	39	7%	26%[46.1 µM]
COc1ccccc1NC(=O)CN1CCN(CC(=O)Nc2ccc(S(N)(=O)=O)cc2)CC1	x	-25%	-64*	u	x
CC(=O)c1c(C)[nH]c(C(=O)OCC(=O)Nc2ccc(Cl)cc2[N+](=O)[O-])c1C	6.3µM*	u	u	u	-15%
Cc1ccc(-c2csc(Nc3ccc(S(N)(=O)=O)cc3)n2)o1	22%[46.1 µM]	-7%	9	u	5%
O=C(NCCc1ccccc1)c1cc(-c2ccccc2)c(N2CCOCC2)s1	x	u	-32	-2%	x
COC(=O)c1cc(=O)n(Cc2cccs2)c(=Nc2ccc(F)cc2)s1	x	u	-29	u	x
CC(NC(=S)NCCc1ccccc1)C(c1cccs1)N1CCN(Cc2ccccc2)CC1 (stereo not given)	u	7.9µM*	-81*	u	u
O=C(CN1CCN(S(=O)(=O)c2ccc(Br)cc2)CC1)N/N=C/c1ccc(Cl)c([N+](=O)[O-])c1	15µM*	11µM*	-25	-15%	u
O=C(Nc1nnc2n1CCS2)c1ccccc1	x	x	-68*	23%	7%[46.1 µM]
SMILES	MARV entry inh	HCV inhibitor	HCMV inh	FMDV antiviral	Lassa entry inh
COc1ccc(C(=O)COC(=O)c2ccc3c(c2)NC(=O)CS3)c(OC)c1	u	u	-24	u	-3%
O=C(Nc1ccccc1)c1ccc(Cl)c(S(=O)(=O)Nc2ccccc2)c1	u	x	33	69%	-18%[46.1 µM]
COc1cc(Cn2c(=O)oc3ccc(C)cc32)ccc1OC(C)C	18%	1.1µM*	12	u	3%
COC(=O)C1=CN(c2cccc(C(F)(F)F)c2)C=C(C(=O)OC)C1c1ccc(O)c(OC)c1	x	u	-21	-29%	x
COc1cc2c(cc1OC)-c1cc3nc4ccccc4nc3n1C(C)(C)C2	x	x	x	-25%	x
FC(F)(F)c1cc(CO[C@@H]2CCCN[C@@H]2c2ccccc2)cc(C(F)(F)F)c1	x	3.5µM*	24	u	x
CC=CCCN1C=C(C(=O)OCC)C(c2ccccc2)NC1=O (stereo not given)	41%[14.2 µM]	x	x	x	x
CC1CCCCC1NC(=O)COC(=O)c1ccccc1NC(=O)c1ccco1 (stereo not given)	14%	20%	-29	-18%	-24%
COC(=O)c1cc(=O)n(Cc2ccc3c(c2)OCO3)c(=Nc2ccccc2)s1	0%	-4%	8	35µM*	x
CCn1c(=O)sc2cc(NC(=O)c3cccc(OC)c3)ccc21	8%[46.1 µM]	x	-12	21%	-5%[46.1 µM]
Cc1ccc(-n2nnnc2SCC(=O)N2CCc3ccccc3C2)c(C)c1	6%	13µM*	-4	-2%	-50%[14.3 µM]
COc1cccc(NC(=O)CSc2nc3n[nH]c(C)c3c(=N)n2-c2cccc(OC)c2)c1	u	10µM*	57	-19%	-28%
O=C(CSc1ccccn1)Nc1nc2ccccc2s1	u	-19%	-66*	37%	5%
Cc1ccccc1-c1nn2c(=O)cc(CN3CCN(C(=O)/C=C/c4ccccc4)CC3)nc2s1	x	x	6	-15%	6%[46.1 µM]
O=C(CSc1ccc([N+](=O)[O-])cc1)c1ccccc1	u	33%	-73*	1%	6%
O=C(CN1CCOCC1)Nc1ccc(S(=O)(=O)N2CCCCCC2)cc1	10%	8%	-82*	7%	-2%
COc1cccc(/C=N/Nc2ncnc3c2ncn3Cc2ccccc2)c1O	u	u	-98*	-21%	7.3µM*
CC1CCCCN1Cc1c(O)ccc2c(=O)c(-c3nc4ccccc4s3)c(N)oc12 (stereo not given)	2.5µM*	10µM*	-16	u	u
O=C1CS(=O)(=O)C2(C(=O)N(Cc3ccccc3)c3ccccc32)N1c1ccccc1 (stereo not given)	x	x	4	0%	5%[46.1 µM]
C#CC[N+]1(CC#Cc2cccc(C)c2)CCCCC1	-7%[46.1 µM]	-4%	u	-19%	-19%
CNC(=O)COC(=O)c1cc2c(C)nn(-c3ccc(F)cc3)c2s1	u	u	8	20%	-17%
CN(Cc1ccccc1)C(=O)C1CCCN(Cc2ccc(Cl)cc2)C1 (stereo not given)	u	1.4µM*	-35	u	u
CCC1CCCCN1CCCNC(=O)c1ccc2c(c1)sc1nc(-c3ccc(F)cc3)cn12 (stereo not given)	x	x	x	42%	u
Cc1ccc(C)c(S(=O)(=O)N2[C@@H]3CC[C@@H](C3)[C@H]2c2nc3c(OCC4CCOCC4)cccc3[nH]2)c1	x	x	1	x	x
Cc1ccc(S(=O)(=O)N2CCC(C(=O)NCc3ccccc3CN3CCCC3)CC2)cc1C	u	u	8	-6%	6%
COc1ccc(C(=O)NC2CCN(CC(=O)Nc3cccc(OC)c3)CC2)cc1	x	-7%	-3	-11%	x
O=C(COc1ccccc1)Nc1c(C(=O)N2CCC(N3CCCCC3)CC2)oc2ccccc12	x	-26%	-70*	47%	x

Bioassay records deposited in PubChem BioAssay by National Center for Advancing Translational Sciences (NCATS).
